In the supplement of paper PMC7595190:

System: MV4-11
Test: CellTox Green cytotoxicity fluorescence relative to DMSO vehicle (fold of vehicle RFU); higher = more cell death (loss of membrane integrity), active = 2 or more
Protocol: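 Paediatric AML cell lines (MV4-11, CMK, Kasumi-1; 4x10^4 cells/well, 96-well) treated with single compounds from the Selleckchem apoptosis library at 0.01, 0.1 and 1 µM. Cytotoxicity was read with CellTox Green (RFU, Ex 485/Em 520) at 24, 48 and 72 h and normalised to the 0.1% DMSO vehicle. Normalised RFU >= 2 was taken as a successful, cell-killing treatment.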

Measured: CellTox Green cytotoxicity fluorescence

Cn1cc(-c2ccc3c(c2)CCN3C(=O)Cc2cccc(C(F)(F)F)c2)c2c(N)ncnc21
inactive: 0.01 µM, 24 h 0.987 | 0.01 µM, 48 h 0.984 | 0.01 µM, 72 h 0.979 | 0.1 µM, 24 h 0.986 | 0.1 µM, 48 h 0.981 | 0.1 µM, 72 h 0.977 | 1 µM, 24 h 1.05 | 1 µM, 48 h 1.34 | 1 µM, 72 h 1.77

C=CCc1cccc(/C=N/NC(=O)CN2CCN(Cc3ccccc3)CC2)c1O
inactive: 0.01 µM, 24 h 0.974 | 0.01 µM, 48 h 0.955 | 0.01 µM, 72 h 0.955 | 0.1 µM, 24 h 0.95 | 0.1 µM, 48 h 0.951 | 0.1 µM, 72 h 0.957 | 1 µM, 24 h 0.904 | 1 µM, 48 h 1.07 | 1 µM, 72 h 1.31

O=C(O)CSc1cc(NS(=O)(=O)c2ccc(Br)cc2)c2ccccc2c1O
inactive: 0.01 µM, 24 h 0.99 | 0.01 µM, 48 h 0.983 | 0.01 µM, 72 h 0.99 | 0.1 µM, 24 h 0.988 | 0.1 µM, 48 h 0.985 | 0.1 µM, 72 h 0.989 | 1 µM, 24 h 0.983 | 1 µM, 48 h 0.997 | 1 µM, 72 h 1.03

O=C1C(=O)N(Cc2ccc(Cl)c(Cl)c2)c2ccccc21 [Apoptosis Activator 2]
inactive: 0.01 µM, 24 h 0.971 | 0.01 µM, 48 h 0.978 | 0.01 µM, 72 h 0.98 | 0.1 µM, 24 h 1.02 | 0.1 µM, 48 h 1.03 | 0.1 µM, 72 h 1.02 | 1 µM, 24 h 1.02 | 1 µM, 48 h 1.13 | 1 µM, 72 h 1.13
